According to PMC12820563, “FoxP3 forms a head-to-head dimer in vivo and stabilizes its multimerization on adjacent microsatellites”:
The full ranking holds about 16,000 sequences; the median of “rpm ratio (pull-down/input)” is about 0.94, and the highest 2% start at about 1.7. This excerpt belongs to a sample that is enriched for the highest values.

Target: T1, MBP-FoxP1dN (Mus musculus, UniProt P58462 326-579)
T1 sequence: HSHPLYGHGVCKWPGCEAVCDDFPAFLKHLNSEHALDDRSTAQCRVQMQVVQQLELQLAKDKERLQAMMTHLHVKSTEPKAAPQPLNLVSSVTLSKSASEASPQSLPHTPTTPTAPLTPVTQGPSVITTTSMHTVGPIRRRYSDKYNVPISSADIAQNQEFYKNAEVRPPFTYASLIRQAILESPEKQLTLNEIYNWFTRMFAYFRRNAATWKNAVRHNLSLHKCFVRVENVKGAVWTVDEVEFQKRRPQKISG
Test: PD-seq (MBP pull-down with sequencing); 20 mM Tris-HCl pH 7.5, 100 mM NaCl, 1.5 mM MgCl2, 0.4 uM protein, 0.1 uM dsDNA library, 30 min, room temperature, amylose pull-down; high values mean tight binding
Conditions: protein: recombinant; tags: His6-MBP; chain copies: 2; dsDNA, one strand shown
How it was run: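 His6-MBP-tagged mouse FoxP3 or FoxP1 fragment lacking the N-terminus, expressed in E. coli, was mixed at 0.4 µM with 0.1 µM Klenow-filled double-stranded degenerate DNA library. Incubation was 30 min at room temperature in Tris pH 7.5 buffer with NaCl and MgCl2. Complexes were caught on amylose resin and washed three times; DNA was released with proteinase K, PCR-barcoded and Illumina-sequenced. Binding is reads-per-million enrichment, pull-down over input, with replicates pooled.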

| Sequence | binding signal |
| --- | --- |
| GATGATTGTTCTCCCAGCTGATGAATTAATAACCTCGAGTAAACAAATTTTCCTAATCTTTCTGTTCAAGCGCCATCTAC | 1 RPM ratio (pull-down/input) |
| GATGATTGTTCTCCCAGCTGATGAATTGTCCCTCTCGAGTAAACAAATTTTCCTAATCTTTCTGTTCAAGCGCCATCTAC | 0.967 RPM ratio (pull-down/input) |
| GATGATTGTTCTCCCAGCTGATGAATTATTTCTTTCGAGTAAACAAATTTTCCTAATCTTTCTGTTCAAGCGCCATCTAC | 1.17 RPM ratio (pull-down/input) |
| GATGATTGTTCTCCCAGCTGATGAATTTTCTGTATCGAGTAAACAAATTTTCCTAATCTTTCTGTTCAAGCGCCATCTAC | 1.08 RPM ratio (pull-down/input) |
| GATGATTGTTCTCCCAGCTGATGAATTGTGTTCTTCGAGTAAACAAATTTTCCTAATCTTTCTGTTCAAGCGCCATCTAC | 1.33 RPM ratio (pull-down/input) |
| GATGATTGTTCTCCCAGCTGATGAATTGATTATGTCGAGTAAACAAATTTTCCTAATCTTTCTGTTCAAGCGCCATCTAC | 1.31 RPM ratio (pull-down/input) |
| GATGATTGTTCTCCCAGCTGATGAATTTGCCACCTCGAGTAAACAAATTTTCCTAATCTTTCTGTTCAAGCGCCATCTAC | 0.982 RPM ratio (pull-down/input) |
| GATGATTGTTCTCCCAGCTGATGAATTCCCTCCATCGAGTAAACAAATTTTCCTAATCTTTCTGTTCAAGCGCCATCTAC | 0.855 RPM ratio (pull-down/input) |
| GATGATTGTTCTCCCAGCTGATGAATTACGATCGTCGAGTAAACAAATTTTCCTAATCTTTCTGTTCAAGCGCCATCTAC | 0.952 RPM ratio (pull-down/input) |
| GATGATTGTTCTCCCAGCTGATGAATTAAGATGATCGAGTAAACAAATTTTCCTAATCTTTCTGTTCAAGCGCCATCTAC | 0.992 RPM ratio (pull-down/input) |
| GATGATTGTTCTCCCAGCTGATGAATTCTCGCGCTCGAGTAAACAAATTTTCCTAATCTTTCTGTTCAAGCGCCATCTAC | 0.835 RPM ratio (pull-down/input) |
| GATGATTGTTCTCCCAGCTGATGAATTATATTCCTCGAGTAAACAAATTTTCCTAATCTTTCTGTTCAAGCGCCATCTAC | 0.968 RPM ratio (pull-down/input) |
| GATGATTGTTCTCCCAGCTGATGAATTTTTGCTATCGAGTAAACAAATTTTCCTAATCTTTCTGTTCAAGCGCCATCTAC | 1.21 RPM ratio (pull-down/input) |
| GATGATTGTTCTCCCAGCTGATGAATTTTTATTATCGAGTAAACAAATTTTCCTAATCTTTCTGTTCAAGCGCCATCTAC | 2.02 RPM ratio (pull-down/input) |
| GATGATTGTTCTCCCAGCTGATGAATTAGTATTTTCGAGTAAACAAATTTTCCTAATCTTTCTGTTCAAGCGCCATCTAC | 2.28 RPM ratio (pull-down/input) |
| GATGATTGTTCTCCCAGCTGATGAATTTAATATGTCGAGTAAACAAATTTTCCTAATCTTTCTGTTCAAGCGCCATCTAC | 0.979 RPM ratio (pull-down/input) |
| GATGATTGTTCTCCCAGCTGATGAATTGCCAATGTCGAGTAAACAAATTTTCCTAATCTTTCTGTTCAAGCGCCATCTAC | 0.943 RPM ratio (pull-down/input) |

| Sequence | binding signal |
| --- | --- |
| GATGATTGTTCTCCCAGCTGATGAATTCGCATAATCGAGTAAACAAATTTTCCTAATCTTTCTGTTCAAGCGCCATCTAC | 1.22 RPM ratio (pull-down/input) |
| GATGATTGTTCTCCCAGCTGATGAATTATTTCTATCGAGTAAACAAATTTTCCTAATCTTTCTGTTCAAGCGCCATCTAC | 1.13 RPM ratio (pull-down/input) |
| GATGATTGTTCTCCCAGCTGATGAATTGTCATATTCGAGTAAACAAATTTTCCTAATCTTTCTGTTCAAGCGCCATCTAC | 1.17 RPM ratio (pull-down/input) |
| GATGATTGTTCTCCCAGCTGATGAATTTCTAGTTTCGAGTAAACAAATTTTCCTAATCTTTCTGTTCAAGCGCCATCTAC | 0.858 RPM ratio (pull-down/input) |
| GATGATTGTTCTCCCAGCTGATGAATTTAGTATTTCGAGTAAACAAATTTTCCTAATCTTTCTGTTCAAGCGCCATCTAC | 1.24 RPM ratio (pull-down/input) |
| GATGATTGTTCTCCCAGCTGATGAATTCGTTTATTCGAGTAAACAAATTTTCCTAATCTTTCTGTTCAAGCGCCATCTAC | 1.25 RPM ratio (pull-down/input) |
| GATGATTGTTCTCCCAGCTGATGAATTTTTGTGTTCGAGTAAACAAATTTTCCTAATCTTTCTGTTCAAGCGCCATCTAC | 1.95 RPM ratio (pull-down/input) |
| GATGATTGTTCTCCCAGCTGATGAATTATGTTTATCGAGTAAACAAATTTTCCTAATCTTTCTGTTCAAGCGCCATCTAC | 2.99 RPM ratio (pull-down/input) |
| GATGATTGTTCTCCCAGCTGATGAATTGACCATGTCGAGTAAACAAATTTTCCTAATCTTTCTGTTCAAGCGCCATCTAC | 0.875 RPM ratio (pull-down/input) |
| GATGATTGTTCTCCCAGCTGATGAATTCCTAACATCGAGTAAACAAATTTTCCTAATCTTTCTGTTCAAGCGCCATCTAC | 1.04 RPM ratio (pull-down/input) |
| GATGATTGTTCTCCCAGCTGATGAATTAAAACGATCGAGTAAACAAATTTTCCTAATCTTTCTGTTCAAGCGCCATCTAC | 0.959 RPM ratio (pull-down/input) |
| GATGATTGTTCTCCCAGCTGATGAATTAGGAACGTCGAGTAAACAAATTTTCCTAATCTTTCTGTTCAAGCGCCATCTAC | 0.882 RPM ratio (pull-down/input) |
| GATGATTGTTCTCCCAGCTGATGAATTTTTTTAGTCGAGTAAACAAATTTTCCTAATCTTTCTGTTCAAGCGCCATCTAC | 1.05 RPM ratio (pull-down/input) |
| GATGATTGTTCTCCCAGCTGATGAATTGATTTATTCGAGTAAACAAATTTTCCTAATCTTTCTGTTCAAGCGCCATCTAC | 1.27 RPM ratio (pull-down/input) |
| GATGATTGTTCTCCCAGCTGATGAATTTTATTGTTCGAGTAAACAAATTTTCCTAATCTTTCTGTTCAAGCGCCATCTAC | 2.31 RPM ratio (pull-down/input) |
| GATGATTGTTCTCCCAGCTGATGAATTCATGTTGTCGAGTAAACAAATTTTCCTAATCTTTCTGTTCAAGCGCCATCTAC | 2.26 RPM ratio (pull-down/input) |
